The sample as a whole holds a higher share of hits than the screen did.
CHX counter – affects cycloheximide protein synthesis inhibition readout, counter-screen; cell reporter, cycloheximide protein synthesis inhibition counterscreen; max response, %; 12% of 300,000 active; in the data active = max response mostly above about 13%, no sharp cut-off; inactive = mostly below about 14%; note: read at 38.3 µM for the half of the compounds with a filed dose; 0% is about no effect
TbPYK inhibitor – inhibitors of Trypanosoma brucei pyruvate kinase | TbPYK enzyme, Kinase-Glo Plus ATP luminescence, 45 min | Potency, µM (doses to about 76.8 µM), for inactives: at the top dose activity, negative = inhibition, usual class: inhibitors | 0.12% of 410,000 active; note: potency is the fitted concentration of half-maximal effect; % is set by controls: 0 for no effect and ±100 for the full control effect; nearly all actives have a fitted effect of over 50% in size
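Luminescence from Kinase-Glo Plus, added after a 45-minute room-temperature reaction, served as the end-point read-out. The enzyme and substrate were preincubated with compound before ADP (130 uM final) initiated turnover. Concentration-effect curves came from normalized qHTS data.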
Shiga inhibitor – Shiga toxin inhibition; Vero cells, Shiga toxin protein synthesis inhibition reporter; 9.2% of 290,000 active; AID 2315; inhibition, % at 38.7 µM; in the data active = inhibition mostly above about 28%, no sharp cut-off; inactive = mostly below about 43%; note: 0% is about no effect
LmPK inh – inhibitors of Leishmania mexicana pyruvate kinase; purified LmPK, Kinase-Glo ATP luminescence, 1 h; Potency, µM (series often up to 57.5 µM), for the others: top-dose activity change, negative = inhibition, actives largely listed as inhibitors; Q27686; 0.37% of 290,000 active; note: potency is the fitted concentration of half-maximal effect; % is set by controls: 0 for no effect and ±100 for the full control effect
Target sequence (Q27686 whole entry, looked up): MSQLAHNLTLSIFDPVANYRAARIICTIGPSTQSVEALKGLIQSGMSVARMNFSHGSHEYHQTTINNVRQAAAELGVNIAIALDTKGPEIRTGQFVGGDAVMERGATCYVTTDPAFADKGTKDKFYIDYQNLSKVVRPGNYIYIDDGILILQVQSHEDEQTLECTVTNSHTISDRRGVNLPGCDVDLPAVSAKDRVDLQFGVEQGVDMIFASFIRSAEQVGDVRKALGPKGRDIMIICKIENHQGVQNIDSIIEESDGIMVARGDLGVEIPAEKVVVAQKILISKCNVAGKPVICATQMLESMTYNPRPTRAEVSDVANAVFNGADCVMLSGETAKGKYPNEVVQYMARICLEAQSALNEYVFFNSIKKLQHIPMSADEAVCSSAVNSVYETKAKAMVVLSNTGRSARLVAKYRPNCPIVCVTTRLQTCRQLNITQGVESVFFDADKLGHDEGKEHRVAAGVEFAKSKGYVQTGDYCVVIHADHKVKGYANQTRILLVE
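Purified LmPK (0.1 nM) with 0.5 mM PEP and 0.1 mM ADP in imidazole buffer pH 7.2 with MgCl2/KCl, 1 h at room temperature. ATP formed was read by luciferase luminescence and normalized to no-enzyme and uninhibited controls.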
Giardia FBPA inh – inhibitors of Giardia lamblia fructose-1,6-bisphosphate aldolase | A8B2U2 | purified Giardia FBPA | Potency, µM (highest dose often 59.6 µM), inactives show at the highest dose activity, negative = inhibition, usual class: inhibitors | 0.71% of 290,000 active | AID 2451; note: potency is the fitted concentration of half-maximal effect; % is set by controls: 0 for no effect and ±100 for the full control effect; nearly all actives have a fitted effect of over 55% in size
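40 nM FBPA preincubated 10 min at RT with compound (up to 57.5 uM final), then substrate plus GAPDH/TPI/NAD/arsenate coupling and diaphorase/resazurin added. Fluorescence read after 20 min at RT, 525/598 nm.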
RE007 growth inh – less growth of the S. pombe RE007 Vpr strain; S. pombe RE007 Vpr strain, BacTiter-Glo ATP luminescence, 24 h; Potency, µM (top dose mostly 92.2 µM), for inactives: top-dose activity change, negative = less growth, usual class: inhibitors; 0.21% of 360,000 active; AID 651644; active = well fitted falling curve with a large enough effect; inconclusive = small, poorly fitted or top-dose-only effect; inactive = no such curve, though single readings can be large or run the other way; note: potency is the fitted concentration of half-maximal effect; % is set by controls: 0 for no effect and ±100 for the full control effect; nearly all actives have a fitted effect of over 50% in size
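Fission yeast strain RE007, carrying one chromosomally integrated HIV-1 vpr copy, was seeded at OD 0.01 in PMG+AL medium with 23 nL pinned compound. After 24 h at 30 °C and 99% humidity, viability was read by BacTiter-Glo luminescence.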
An asterisk follows results filed as active; ? = inconclusive; · = not tested or not shown; ! = not confirmed by another sample; [ ] = remark or other dose. Unless noted, calls come from the whole dose curve; as a rule, active = well fitted curve in the direction sought with a large enough effect; inconclusive = small, poorly fitted or top-dose-only effect, or another doubt; inactive = no such curve, though single readings can be large; an effect the other way counts as inactive or inconclusive.

SMILES	CHX counter	TbPYK inhibitor	Shiga inhibitor	LmPK inh	Giardia FBPA inh	RE007 growth inh
CC(=O)c1cccc(NC(=O)NCc2cccnc2)c1	-1.3	-3.6%	8.9	2.1%	5.6%	8.4%
COc1ccc(NC(=O)C(=O)NNC(=O)c2cccs2)cc1	15.4*	1.5%	9.8	1.2%	4.6%	8.7%
CCOC(=O)c1cnn(-c2ccc(C(F)(F)F)cn2)c1N	40.2*	3.6%	77.4*	-7.5%	4.1%	-17.9%
COc1ccc(NC(=O)CSC2=Nc3ccccc3C3=NC(Cc4ccccc4)C(=O)N23)cc1 (stereo unspecified)	·	-11.2%	·	·	·	·
CCN(CC)c1ccc(NC(=O)COc2ccccc2C#N)cc1S(=O)(=O)Nc1ccc(OC)cc1	10.1	-12.8%	44.0*	3.6%	-2.6%	·
COc1ccc(C(=O)Nc2ccccc2SCc2cc(=O)n3nc(C)sc3n2)cc1OC	-3.6	-5.9%	-7.1	-0.4%	13.4%	0.8%
CC(C)(C)C(=O)c1cnc(Nc2ccccc2Cl)s1	58.6*	-12.2%	67.4*	?	-7.5%	-18.0%
Cc1nn2c(=O)cc(CSc3nc4ccccc4[nH]3)nc2s1	21.9*	-2.3%	38.6	1.8%	8.7%	-2.9%
CC(=O)c1cccc(NS(=O)(=O)c2ccc(N/C=C\C(=O)c3ccc(C)cc3)cc2)c1	12.7	-3.6%	15.3	4.5%	4.7%	5.4%
Cc1ccc(OCc2cn3cccnc3n2)cc1	54.7*	-6.2%	103.9*	-2.3%	-5.9%	-7.1%
C/C(=C\C[Si](C)(C)C)CC[C@H](O)C1=CCCCC1=O	·	·	·	·	-0.5%	·
CC(=O)c1ccc(NS(=O)(=O)c2ccc(N/C=C/C(=O)c3ccc(F)cc3)cc2)cc1	53.2*	-14.4%	81.4*	4.0%	-1.6%	6.9%
CNC(=S)N1CCN(c2nc(-c3cccc(OC)c3)cs2)CC1	9.9*	2.3%	1.1	1.3%	-3.3%	20.2%
CCc1cccc2nc3c(c([Si](C)(C)C)c12)Cn1c-3cccc1=O	·	·	·	·	-18.2%	·
CC1Oc2ccccc2N(CC(=O)c2cccc(Cl)c2)C1=O (stereo unspecified)	-3.5	-1.7%	33.0	6.1%	0.8%	5.1%
CC(C)(C)c1csc(NC(=O)c2c(F)c(F)c(F)c(F)c2F)n1	-2.8	-3.7%	-12.6	1.6%	-0.7%	-14.6%
Cc1ccc(C(=O)Nc2nc3c(s2)CCCC3)o1	21.7	-18.4%	85.0	25.1µM*	-12.2%	?
COc1ccc(C2NN=C(c3ccc(C)cc3)S2)cc1 (stereo unspecified)	57.1*	-12.6%	105.5*	2.8%	-4.2%	·
COc1cc(OC)c(NC(=O)Cc2c(C(=O)O)c(C)cn2C)cc1Cl	·	-2.6%	·	·	·	·
COc1ccc(CNc2nc3ccccc3n2CCN2CCCCC2)cc1	-3.5	1.7%	-0.6	5.3%	-0.4%	-25.2%
Cc1cc(Br)ccc1OCc1nnc(-c2ccccc2)o1	·	-1.5%	·	·	·	?
Cc1ccc(-n2nc(-c3ccc(F)cc3)c3cnc4cc5c(cc4c32)OCO5)cc1C	·	-3.1%	·	·	·	·
Cn1c(=O)c(-c2ccccc2N)nc2ccccc21	13.6	1.1%	36.6*	0.3%	1.9%	8.2%
CN(C)/C=C(/C(=O)c1ccccc1Cl)S(=O)(=O)c1ccccc1	·	-0.8%	·	·	·	5.2%
COc1ccc(-c2cn3c(n2)sc2cc(C(=O)Nc4ccc(F)cc4Cl)ccc23)cc1	·	0.4%	·	·	·	·
SMILES	CHX counter	TbPYK inhibitor	Shiga inhibitor	LmPK inh	Giardia FBPA inh	RE007 growth inh
CC(C)C(=O)c1cn(CC(=O)NCc2ccco2)c2ccccc12	29.7*	6.5%	57.5*	3.2%	2.6%	3.3%
COc1ccc(OCCOC(=O)c2[nH]c(C)c(C(C)=O)c2C)cc1	27.3*	-5.9%	30.1	-9.3%	-5.1%	7.2%
CCSc1nnc(NC(=O)c2ccc(C)o2)s1	26.7*	-1.6%	33.4*	-7.6%	-8.6%	-14.7%
Cc1ccc(C(=O)NCCCc2ccccc2)s1	52.8*	-1.2%	134.1*	-1.2%	-7.6%	21.6%
O=C(COC(=O)C1C2CC3OC(=O)C1C3C2)Nc1ccccc1 (stereo unspecified)	16.2*	-0.3%	17.5	1.2%	5.5%	-20.1%
O=C(COC(=O)c1ccccn1)Nc1nc(-c2cccc([N+](=O)[O-])c2)cs1	18.1*	0.4%	28.9	-2.9%	-22.9%	13.0%
CCCn1nnc(NC(=O)c2ccccc2Cl)n1	26.8*	-4.8%	46.4	-0.5%	0.4%	-5.4%
Cn1ncc2c(Nc3cccc(C#N)c3)ncnc21	·	2.5%	·	·	·	·
O=C(CSc1nc(-c2ccccc2)nc2c1CCCC2)c1ccc(F)cc1	·	-1.2%	·	·	·	·
COc1cccc(C(=O)NCC(=O)OCc2cc(=O)n3c(C)csc3n2)c1	·	-4.6%	·	·	·	·
C=CC[n+]1c(C)csc1Nc1cccc(Br)c1	17.1	-1.3%	31.2	-1.0%	-19.4%	-4.6%
Cn1c(NCc2c[nH]c3ccccc23)nc2ccccc21	15.1*	-7.5%	70.2	-7.8%	9.8%	-17.7%
CCOC(=O)C1CCCN(C2=NC(=O)/C(=C/c3ccc(OC)cc3)S2)C1 (stereo unspecified)	-0.9	0.0%	-8.6	2.9%	0.9%	11.4%
COc1ccccc1C=NN=Cc1ccccc1O	·	-8.7%	·	·	·	8.1%
O=C(NCc1ccc2c(c1)OCO2)c1cc2ccccc2oc1=O	-1.4	2.0%	12.6	4.8%	1.9%	-14.6%
N/C(=N\OC(=O)c1cccc(Br)c1)c1ccc(Br)cc1	-0.8	2.3%	0.4	-0.1%	-0.5%	3.9%
C=CCn1cccc(C(=O)Nc2ccc(C)c(C)c2)c1=O	44.9*	1.5%	106.5*	-6.0%	9.0%	-4.8%
Cc1ccc(C)c(N2CCN(C(=O)C3CCC(CNS(=O)(=O)c4ccc(Br)s4)CC3)CC2)c1 (stereo unspecified)	·	1.8%	·	·	·	·
O=[N+]([O-])c1ccc(N2CCOCC2)c2c1no[n+]2[O-]	·	-14.7%	·	·	·	44.7µM*
C=CCn1c2ccccc2c2nnc(SC(CC)C(=O)Nc3sc4c(c3C#N)CCCC4)nc21 (stereo unspecified)	23.8*	1.4%	6.9	5.2%	0.0%	6.8%
O=C(c1ccccc1)c1cc(F)c(N2CCOCC2)cc1Cl	15.3	3.4%	23.4	-3.4%	-1.5%	39.8µM*
CC(C)c1nn2c(=O)cc(COC(=O)c3ccccc3NC(=O)c3cccc(Cl)c3)nc2s1	·	1.4%	·	·	·	·
O=[N+]([O-])c1ccc(N2CCN(c3ccccc3)CC2)cc1	1.7	3.7%	-7.9	-1.6%	11.7%	-12.3%
OB(O)c1cc2ccccc2s1	·	·	·	·	4.6%	·
COc1cc(-c2oc3cc(O)cc(O)c3c(=O)c2O)ccc1O	48.4*!	·	48.7*	·	4.0%	·
COC(=O)c1cc(C)nc2c1c(=O)nc(SCc1cccc(C)c1)n2C1CC1	·	-0.6%	·	·	·	·
